# Assay results as given in PubChem BioAssay.
# Activity calls are given as the source filed them. Unless noted, no rule for the calls is given here.
# Tests used:
# [1] = tested on: Wnt5a (protein binding on small-molecule microarray); test: small molecules binding Wnt5a protein – biophysical, small-molecule microarray, 635/667 nm fluorescence, primary screen (AID 1142); settings: 635 nm fluorescence, higher = more signal;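 also: fluorescence read at 667 nm with signal to noise per printed feature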
# [2] = ATP-based viability of Huh7 replicon cells – cell-based, CellTiter-Glo luminescence, basal, 48 h, cytotoxicity control for HCV replication inhibitor project, primary screen (AID 1143); settings: higher = more signal, called active from +8 up or from −8 down;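 also: Huh7 hepatoma cells carrying a hepatitis C replication reporter with no stimulus; test concentration not given here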
# [3] = Pseudomonas biofilm growth suppression – PAO1 strain, BacTiter-Glo luminescence, LB-PBS, primary screen (AID 1144); settings: P. aeruginosa PAO1 biofilm, 12 h, higher = more signal
# [4] = basal CRE-LacZ reporter activity in PC12 – cell-based, unstimulated, primary screen (AID 1145); settings: no forskolin, luminescence, 4.5 h, higher = more signal, called active from +8 up or from −8 down
# [5] = forskolin-driven CRE-LacZ activity in PC12 – cell-based, CRE-LacZ reporter, forskolin-stimulated, primary screen (AID 1146); settings: luminescence, 4.5 h, higher = more signal, called active from +8 up or from −8 down;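 also: PC12 cells with 6xCRE LacZ reporter stimulated by forskolin 10 µM; beta-galactosidase reporter signal reflecting CREB driven transcription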
# [6] = target: Streptavidin (Streptomyces avidinii) (UniProt P22629); test: compounds binding control protein streptavidin – biophysical, small-molecule microarray, 635/667 nm fluorescence, artefact control for SMM compound annotation, primary screen (AID 1147); settings: higher = more signal;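 also: signal reflects streptavidin binding to arrayed compounds as a control protein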
# Streptavidin (Streptomyces avidinii), sequence (P22629 whole entry, looked up): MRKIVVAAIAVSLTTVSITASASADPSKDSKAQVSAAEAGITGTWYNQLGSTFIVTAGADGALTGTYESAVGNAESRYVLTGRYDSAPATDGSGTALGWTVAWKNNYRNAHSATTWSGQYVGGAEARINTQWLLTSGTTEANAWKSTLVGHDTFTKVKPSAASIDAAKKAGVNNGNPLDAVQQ
# [7] = probe aInhba binding on compound microarray – biochemical, small-molecule microarray, 635/667 nm fluorescence, primary screen (AID 1148); settings: higher = more signal;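 also: score merges 667nm spot fluorescence with signal-to-noise for antibody binding to printed compounds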
# Torsin-1A (Homo sapiens) [8] = target: Torsin-1A (Homo sapiens) (UniProt O14656); test: TOR1A wild-type binding on microarray – cell lysate, small-molecule microarray, lysate, 635/667 nm, primary screen (AID 1149); settings: COS7 hTOR1A-WT lysate, 635 nm fluorescence, higher = more signal
# Torsin-1A (Homo sapiens), sequence (O14656 whole entry, looked up): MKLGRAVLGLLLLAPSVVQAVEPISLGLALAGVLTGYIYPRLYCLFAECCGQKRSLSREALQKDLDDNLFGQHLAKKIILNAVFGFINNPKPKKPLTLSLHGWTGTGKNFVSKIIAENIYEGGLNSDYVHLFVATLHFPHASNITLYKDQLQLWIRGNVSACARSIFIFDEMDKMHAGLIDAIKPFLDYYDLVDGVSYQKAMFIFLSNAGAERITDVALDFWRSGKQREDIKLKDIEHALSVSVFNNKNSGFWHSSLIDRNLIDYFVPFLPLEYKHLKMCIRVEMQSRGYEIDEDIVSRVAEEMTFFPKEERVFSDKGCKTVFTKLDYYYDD
# Torsin-1A (Homo sapiens) [9] = target: Torsin-1A (Homo sapiens) (UniProt O14656); test: torsin A mutant lysate binding on microarrays – cell lysate, small-molecule microarray, COS7 lysate, 635/667 nm fluorescence, primary screen (AID 1150); settings: COS7 hTOR1A mutant lysate, 635 nm fluorescence, higher = more signal;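 also: score pools 667 nm emission and signal to noise measuring lysate protein binding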
# [10] = tested on: Sonic hedgehog protein (Shh); test: Sonic hedgehog microarray binding compounds – biochemical, small-molecule microarray, 635/667 nm fluorescence, primary screen (AID 1151); settings: 635 nm fluorescence, higher = more signal;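 also: Shh protein binding to compounds spotted on small-molecule microarray slides; score combines spot fluorescence intensity with signal-to-noise across triplicate slides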
SMILES,composite z-score [1],z-score [2],z-score [3],z-score [4],z-score [5],composite z-score [6],composite z-score [7],composite z-score (Torsin-1A (Homo sapiens) [8]),composite z-score (Torsin-1A (Homo sapiens) [9]),composite z-score [10]
COC(=O)C(CC#Cc1ccc2c(c1)[C@]1(C(=O)N2)[C@H](c2ccc(O)cc2)N2[C@H](c3ccccc3)[C@H](c3ccccc3)OC(=O)[C@H]2[C@@H]1C(=O)N1CCc2cc(OC)c(OC)cc2C1)C(=O)OC,0.294,-0.26 (inactive),0.786 (inactive),0.918 (inactive),0.351 (inactive),0.455,-0.101,0.966,0.48,1.31
COCCOC(=O)N1C(=O)[C@@]2(c3cc(C#CC4(O)CCCCCC4)ccc31)[C@H](c1ccc(OCCO)cc1)N1[C@H](c3ccccc3)[C@H](c3ccccc3)OC(=O)[C@H]1[C@@H]2C(=O)N1CCCCCCC1,0.539,-4.81 (inactive),-0.227 (inactive),0.212 (inactive),-0.325 (inactive),1.68,1.63,1.12,1.12,2
C=CCC(OC(C)=O)[C@@H]1[C@@H](N(Cc2ccc(-c3cccc(C(F)(F)F)c3)o2)C(=O)Cc2ccc(F)cc2)c2cc(OCCCO)ccc2N1C(=O)c1ccc2ccccc2n1 (stereo not given in full),-0.123,-0.0676 (inactive),-0.147 (inactive),0.134 (inactive),1.5 (inactive),-0.127,-0.176,-0.187,-0.326,0.244
CC(C)C(=C=CC[C@@H](O)c1ccccc1OCCO)C[C@@H](O)c1cc(Cl)cc(Cl)c1O,0.532,-3.43 (inactive),0.519 (inactive),3.25 (inactive),0.266 (inactive),1.05,0.0622,1.44,0.86,2.11
COC(=O)[C@@]1(Cc2ccc(F)cc2)[C@H]2c3cc(C(=O)N(C)C)n(CCN4CCOCC4)c3C[C@H]2CN1C(=O)c1ccccc1,0.483,-1.02 (inactive),0.263 (inactive),-0.372 (inactive),0.823 (inactive),1.36,0.17,2.73,2.17,-0.976
CCC[C@@H]1C=C(C(=O)OCC)[C@H](c2ccccc2)N1S(=O)(=O)c1ccc(C)cc1,0.539,-4.29 (inactive),1.18 (inactive),-0.527 (inactive),-0.578 (inactive),0.795,0.436,0.131,0.373,0.203
CN1C(=O)[C@]2(CCC(=O)OC(C)(C)C)N=C(c3ccc(OCCCO)cc3)O[C@@H]2c2ccccc21,0.935,-4.74 (inactive),-0.598 (inactive),1.41 (inactive),-0.572 (inactive),-0.201,0.134,0.112,0.401,2.11
COCCOC(=O)N1C(=O)[C@@]2(c3ccccc31)[C@H](C(N)=O)[C@H]1C(=O)O[C@H](c3ccccc3)[C@H](c3ccccc3)N1[C@@H]2c1ccc(OCCO)cc1,0.62,-1.57 (inactive),-0.762 (inactive),-1.28 (inactive),-1.15 (inactive),0.554,0.0155,1.13,1.14,1.9
[N-]=[N+]=NCc1ccccc1C[C@@]1(C(=O)O)N=C(c2ccc(OCCCO)cc2)O[C@@H]1c1ccccc1CN=[N+]=[N-],0.561,-1.96 (inactive),-0.595 (inactive),-0.996 (inactive),-1.4 (inactive),0.465,0.353,1.28,0.171,0.447
C[C@@H](OCc1ccccc1)C1NC(=O)[C@@]23C(=O)N[C@@H](Cc4ccccc4)C2[C@H](C)[C@@]2(C)O[C@H]2C3/C=C/C/C=C\CNC(=O)[C@H](Cc2ccccc2)NC1=O (stereo not given in full),-0.0187,-3.97 (inactive),0.541 (inactive),5.48 (inactive),-0.164 (inactive),-0.85,0.0131,-0.258,0.293,1.07
O=C(NCCO)C1=C[C@H](Oc2ccccc2I)[C@@H](O)[C@H](NCc2ccc(F)cc2)C1,0.273,-2.8 (inactive),0.148 (inactive),4.56 (inactive),0.925 (inactive),-0.743,-0.197,0.693,1,2.08
CCOC(=O)C1=CC[C@@H](c2ccccc2Cl)N(S(=O)(=O)c2ccc(C)cc2)[C@H]1c1cccc(OC)c1,0.142,-1.84 (inactive),1.15 (inactive),0.425 (inactive),0.173 (inactive),0.333,-0.0695,0.368,0.0635,-0.476
C=CCN1C(=O)[C@]2(O[C@H](CCn3cc([C@H](O)c4ccccc4)nn3)[C@@H]([Si](C)(C)c3ccc(OC)cc3)[C@@H]2C)c2cc(N3C(=O)c4cccc5cccc3c45)ccc21,0.0898,-6.26 (inactive),-0.774 (inactive),9.81 (active),-0.745 (inactive),0.633,-0.255,-0.439,1.18,0.204
CO[C@H]1O[C@H](CO)[C@@H](OC(=O)Nc2ccc3c(c2)OCO3)[C@@H]2OC(=O)[C@@H](Cc3ccccc3)C/C=C/C[C@H](Cc3ccccc3)C(=O)O[C@@H]12,0.465,-2.26 (inactive),0.293 (inactive),0.951 (inactive),-0.601 (inactive),0.294,0.24,-0.0548,0.266,1.32
CN1C=C(C(=O)OCCS(C)(=O)=O)C(C(=O)OCCS(C)(=O)=O)=CC(CCCO)=CC1c1ccc(CN2CCCC2)cc1 (stereo not given),0.531,-0.209 (inactive),0.356 (inactive),5.05 (inactive),-0.267 (inactive),1.24,0.253,0.244,1.19,1.06
COCCOC(=O)N1C(=O)[C@@]2(c3cc(C#CC4(O)CCCCCC4)ccc31)[C@H](c1ccccc1OCCO)N1[C@H](c3ccccc3)[C@H](c3ccccc3)OC(=O)[C@H]1[C@@H]2C(=O)N1CCCCCCC1,0.611,-4.01 (inactive),-0.977 (inactive),-1.01 (inactive),0.881 (inactive),1.64,1.2,0.812,1.02,2.01
C=CC[C@@]12N=C(c3ccc(OCCCO)cc3)O[C@@H]1c1ccccc1N(Cc1ccccc1)C2=O,0.711,-4.31 (inactive),0.519 (inactive),1.1 (inactive),-1.66 (inactive),0.25,0.605,1.19,0.909,2.06
[N-]=[N+]=NCc1ccccc1C[C@]1(C(=O)O)COC(c2ccc(OCCCO)cc2)=N1,-0.333,0.432 (inactive),0.475 (inactive),-0.426 (inactive),-0.916 (inactive),-0.878,-0.13,0.861,0.0486,-1.03
COC(=O)[C@@]1(Cc2ccccc2)[C@H]2c3cc(C(=O)N4CCCC4)n(Cc4ccc(C(F)(F)F)nc4)c3C[C@H]2CN1C(=O)c1ccccc1,0.836,-2.97 (inactive),0.519 (inactive),0.0075 (inactive),-0.611 (inactive),1.78,0.446,1.03,0.774,-0.878
COCCOC(=O)N1C(=O)[C@@]2(c3cc(C#CCC(C(=O)OC)C(=O)OC)ccc31)[C@H](c1ccc(OCCO)cc1)N1[C@H](c3ccccc3)[C@H](c3ccccc3)OC(=O)[C@H]1[C@@H]2C(=O)N1CCCCCCC1,0.803,-1.67 (inactive),-0.147 (inactive),-0.467 (inactive),-0.553 (inactive),2.53,1.91,2.42,1.98,1.58
CC(C)CNC(=O)[C@@H]1c2ccccc2C(=O)N(Cc2ccccc2)[C@H]1c1ccc(CO)cc1,-0.267,-0.692 (inactive),-0.33 (inactive),0.441 (inactive),-0.0682 (inactive),-1.04,-0.285,0.3,1.2,-0.693
COCCOC(=O)N1C(=O)[C@@]2(c3cc(C#CCCO)ccc31)[C@H](C(=O)N1CCc3cc(OC)c(OC)cc3C1)[C@H]1C(=O)O[C@H](c3ccccc3)[C@H](c3ccccc3)N1[C@@H]2c1ccccc1OCCO,0.75,-1.84 (inactive),-0.652 (inactive),-0.89 (inactive),-0.251 (inactive),0.587,0.425,0.258,0.904,1.69
Cc1ccc(S[C@]2(C(=O)NCCCN(C)C)CC(=O)N(Cc3ccccc3Cl)[C@@H]2c2ccc(CO)cc2I)cc1,-0.256,-0.826 (inactive),0.601 (inactive),0.0924 (inactive),0.752 (inactive),-0.245,-0.157,-0.601,-0.679,-0.995
O=C1OCCC=C[C@H]2OC34C=CCN(CCN5CCOCC5)C(=O)[C@H]3N(CCCO)C(=O)[C@@H]4C12 (stereo not given in full),-0.543,-2.19 (inactive),-0.561 (inactive),-0.354 (inactive),1.74 (inactive),-0.613,-0.0066,-1.78,-1.33,0.243
C=C(CCCC)C(=O)CC[C@H](OC(=O)c1cccnc1)c1ccc(CO)o1,0.239,0.0536 (inactive),-0.159 (inactive),-0.117 (inactive),0.484 (inactive),0.14,0.212,0.835,0.576,1.6
CC(C)CNC(=O)[C@@H]1c2ccccc2C(=O)N(C2Cc3ccccc3C2)[C@H]1c1ccc(CO)cc1,-0.0027,-0.13 (inactive),0.92 (inactive),0.118 (inactive),-0.748 (inactive),-0.861,-0.106,-1.03,0.0877,0.436
C[N+](C)(C)CCCC[C@@H]1NC(=O)[C@H]2C[C@@H](C(=O)NCCCCCNC(=O)CS)[C@@H](c3ccc(O)cc3)N2C1=O,0.084,-0.523 (inactive),-1.39 (inactive),0.0084 (inactive),-0.165 (inactive),0.354,-0.045,0.327,0.891,0.748
CC1(C)OC[C@@]23C=C(Br)[C@@H](C[C@H]12)[C@@]1(CO1)C3=O,0.0405,0.661 (inactive),0.844 (inactive),0.494 (inactive),0.925 (inactive),-0.0131,-0.0331,0.667,0.483,0.474
